# Source: PMC12670160, “A drug-repurposing screen of FDA- and EMA-approved drugs identifies two NF-κB inhibitors active against eumycetoma” (Journal of Antimicrobial Chemotherapy, 2025)
# Structures can show the parent of a compound that is named as a salt. About 130 (2.5%) of roughly 5,300 compounds showed an effect of 50% or more. The full list was thinned out, with strong results kept by preference.
# Tested on: M. mycetomatis strain mm55
# Details: primary screen, metabolic activity vs growth control; 96 h, 2 µM; inhibitor
row,SMILES,% viability
1,"CCCCCCCCCCCCCCC[C@@H](O)[C@@H](N)CO [ONC0003442, dihydrosphingosine derythro]",75.68%
2,"CC(=O)OCC1=C(C(=O)O)N2C(=O)[C@@H](NC(=O)CSC(=NC(C)C)NC(C)C)[C@H]2SC1 [ONC0003427, cefathiamidine]",77.15%
3,"CC[C@H](NC(C)C)[C@H](O)c1ccc(O)c2[nH]c(=O)ccc12 (racemic) [ONC0000846, procaterol]",72.96%
4,"N[C@H](Cc1cc(I)c(Oc2ccc(O)c(I)c2)c(I)c1)C(=O)O [ONC0003830, liothyronine]",90.31%
5,"C=CCN(C)CCCCCCOc1ccc(C(=O)c2ccc(Br)cc2)c(F)c1 [ONC0001825, ro 488071 fumarate]",29.93%
6,"C=C1c2cccc(O)c2C(=O)C2C(=O)[C@]3(O)C(=O)C(C(N)=O)C(=O)[C@@H](N(C)C)[C@@H]3[C@@H](O)[C@H]12 (stereo partly drawn) [ONC0000687, methacycline hydrochloride]",124.6%
7,"CCOC(=O)Nc1nc2ccccc2[nH]1 [ONC0004223, lobendazole]",137.9%
8,"CCOc1cccc(NC(=O)c2ccc(N3CCCC3)c(C(F)(F)F)c2)c1 [ONC0001854, epptb]",85.67%
9,"CC(=O)[C@H]1CC[C@H]2[C@@H]3CC=C4C[C@@H](O)CC[C@]4(C)[C@H]3CC[C@]12C [ONC0003199, pregnenolone]",77.25%
10,"COC(=O)[C@H](NC(=O)c1cc(-c2ccccc2)nc2ccccc12)c1ccccc1 [ONC0001501, sb218795]",80.75%
11,"Cc1cc(C(=O)Nc2nc3cccc(Cl)c3n2[C@@H]2CCCCN(C(=O)/C=C/CN(C)C)C2)ccn1 [ONC0001107, nazartinib]",39.34%
12,"CC(CNC1CCCCC1)OC(=O)c1ccccc1 (stereo not drawn) [ONC0002941, hexylcaine]",55.94%
13,"CC(C)(C)c1cc(/C=C(\C#N)C(N)=S)cc(C(C)(C)C)c1O [ONC0005258, tyrphostin ag 879 ag 879]",127.6%
14,"CCCCCCOc1nsnc1C1=CCCN(C)C1.O=C(O)C(=O)O [ONC0001841, xanomeline oxalate]",152.3%
15,"COc1cc(N)c(Cl)cc1C(=O)N[C@@H]1CCN(CCCOc2ccc(F)cc2)C[C@@H]1OC (racemic) [ONC0002671, cisapride]",79.76%
16,"CC1(C)S[C@@H]2C(N3C(=O)[C@@H](c4ccccc4)NC3(C)C)C(=O)N2[C@H]1C(=O)O (stereo partly drawn) [ONC0000520, hetacillin potassium]",62.89%
17,"Nc1ccn([C@@H]2O[C@@](CO)(CCl)[C@@H](O)[C@H]2F)c(=O)n1 [ONC0000939, als8112]",44.91%
18,"NC(C(=O)O)c1ccc(C(=O)O)c(O)c1 (stereo not drawn) [ONC0002596, 4carboxy3hydroxyphenylglyciners]",58.45%
19,"CN1CCN(C(=O)CN[C@@H]2C[C@H]2c2ccc(OCc3ccccc3)cc2)CC1 [ONC0000424, rn1]",85.6%
20,"CC(C)NCC(O)c1ccc(O)c(O)c1 (stereo not drawn) [ONC0000608, isoproterenol hydrochloride]",81.88%
21,"COc1cc2c(Nc3ccc(NC(=O)c4ccccc4)cc3)ncnc2cc1OCCCN1CCOCC1 [ONC0003607, zm447439]",145.2%

row,SMILES,% viability
1,"Cn1cnc(=N)c2nc[nH]c21 [ONC0004721, 3methyladenine 3ma]",115.8%
2,"Cc1cccc(C)c1NC(=O)CN1CCN(CCCC(c2ccc(F)cc2)c2ccc(F)cc2)CC1 [ONC0002360, lidoflazine]",112.8%
3,"N=C(N)NCCC[C@@H](N)C(=O)O [ONC0004802, larginine hcl]",91.52%
4,"CCn1c(-c2nonc2N)nc2cnc(Oc3cccc(NC(=O)c4ccc(OCCN5CCOCC5)cc4)c3)cc21 [ONC0002474, gsk269962]",46.2%
5,"C/C(=N\NC(=N)N)c1cc(NC(=O)CCCCCCCCC(=O)Nc2cc(/C(C)=N/NC(=N)N)cc(/C(C)=N/NC(=N)N)c2)cc(/C(C)=N/NC(=N)N)c1 [ONC0003851, semapimod]",78.92%
6,"N=C(N)c1ccc(/C=C/c2ccc(C(=N)N)cc2O)cc1 [ONC0003463, hydroxystilbamidine]",43.6%
7,"CN1CCC2=C(C1)c1ccccc1Cc1ccccc12 [ONC0005445, setiptiline]",113.1%
8,"CO[C@H]1/C=C/O[C@@]2(C)Oc3c(C)c(O)c4c(O)c(c(/C=N/N5CCN(C6CCCC6)CC5)c(O)c4c3C2=O)NC(=O)/C(C)=C\C=C\[C@H](C)[C@H](O)[C@@H](C)[C@@H](O)[C@@H](C)[C@H](OC(C)=O)[C@@H]1C [ONC0002002, rifapentine]",77.39%
9,"CO[C@H]1/C=C/O[C@@]2(C)Oc3c(C)c(O)c4c(O)c(c(/C=N/N5CCN(C)CC5)c(O)c4c3C2=O)NC(=O)/C(C)=C\C=C\[C@H](C)[C@H](O)[C@@H](C)[C@@H](O)[C@@H](C)[C@H](OC(C)=O)[C@@H]1C [ONC0003357, rifampin]",107.5%
10,"C1=C/COCc2cc(ccc2OCCN2CCCC2)Nc2nccc(n2)-c2cccc(c2)COC/1 [ONC0004380, pacritinib sb1518]",107.6%
11,CC/C=C\C/C=C\C/C=C/C/C=C\C/C=C\C/C=C\CCC(=O)OCC [ONC0002811],151.6%
12,"CC(=O)Nc1ccccc1 [ONC0000688, acetanilide]",114.7%
13,"O=C(O)Cc1ccc2c(c1)C(=O)c1ccccc1CO2 [ONC0003681, isoxepac]",47.44%
14,"O=C(O)c1ccccn1 [ONC0003765, picolinicacid]",105.8%
15,"Cc1cc(O)c2c(c1)C(=O)c1cc(O)cc(O)c1C2=O [ONC0004997, emodin]",57.84%
16,"C[C@@H](NCCc1ccc(O)cc1)[C@@H](O)c1ccc(O)cc1 (racemic) [ONC0000689, ritodrine hydrochloride]",122.8%
17,C[C@@H](c1nc(-c2ccc(C#N)cc2)cs1)[C@](O)(Cn1cncn1)c1ccc(F)cc1F [Ravuconazole],0.9972%
18,"CC(=O)O[C@]1(C(C)=O)CCC2C3C[C@H](C)C4=CC(=O)CC[C@]4(C)C3CC[C@@]21C (stereo partly drawn) [ONC0000456, medroxyprogesterone acetate]",83.76%
19,"Cc1ccc(NC(=O)c2ccc(CN3CCC(N(C)C)C3)c(C(F)(F)F)c2)cc1Nc1ncc(-c2cncnc2)cn1 (stereo not drawn) [ONC0004625, bafetinib inno406]",85.25%
20,"CC[C@H](c1ccc(O)cc1)[C@@H](CC)c1ccc(O)cc1 [ONC0003849, hexestrol]",49.29%
21,"N[C@@H](CC(=O)NO)C(=O)O [ONC0005577, lasparaginenhydroxy]",46.79%
